PubChem BioAssay (NCI)
This is part of a sample that, as a whole, favours compounds with a hit. Of some 83,000 tested, about 20% had one in any assay.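 Single-dose data. Exposure time 48 hours. Values below 10 considered active.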 The source made the active and inactive calls.

What was measured:
Experiment in all cases: NCI-60 one-dose screen, 48 h (100 = growth as untreated, 0 = no growth, -100 = all killed)
Conditions in all cases: 10 µM unless noted
DU-145 prostate = tested on: DU-145 prostate
K-562 leukemia = tested on: K-562 leukemia
MALME-3M melanoma = tested on: MALME-3M melanoma
MDA-MB-231 breast = tested on: MDA-MB-231 breast
SF-268 CNS = tested on: SF-268 CNS
SF-295 CNS = tested on: SF-295 CNS
SF-539 CNS = tested on: SF-539 CNS
UACC-257 melanoma = tested on: UACC-257 melanoma
M14 melanoma = tested on: M14 melanoma
HT29 colon = tested on: HT29 colon
SNB-75 CNS = tested on: SNB-75 CNS
SNB-19 CNS = tested on: SNB-19 CNS
U251 CNS = tested on: U251 CNS
PC-3 prostate = tested on: PC-3 prostate
SK-MEL-5 melanoma = tested on: SK-MEL-5 melanoma
UACC-62 melanoma = tested on: UACC-62 melanoma
LOX IMVI melanoma = tested on: LOX IMVI melanoma
SK-MEL-28 melanoma = tested on: SK-MEL-28 melanoma
HCT-15 colon = tested on: HCT-15 colon
RXF 393 renal = tested on: RXF 393 renal

Compound	growth (DU-145 prostate)	growth (K-562 leukemia)	growth (MALME-3M melanoma)	growth (MDA-MB-231 breast)	growth (SF-268 CNS)	growth (SF-295 CNS)	growth (SF-539 CNS)	growth (UACC-257 melanoma)	growth (M14 melanoma)	growth (HT29 colon)	growth (SNB-75 CNS)	growth (SNB-19 CNS)	growth (U251 CNS)	growth (PC-3 prostate)	growth (SK-MEL-5 melanoma)	growth (UACC-62 melanoma)	growth (LOX IMVI melanoma)	growth (SK-MEL-28 melanoma)	growth (HCT-15 colon)	growth (RXF 393 renal)
O=C(/C=C(\Nc1ccccc1)c1ccccc1)c1cn(-c2ccc([N+](=O)[O-])cc2)nn1	125% (inactive)	73.8% (inactive)	103% (inactive)	103% (inactive)	98.3% (inactive)	73.3% (inactive)	94.9% (inactive)	42.4% (inactive)	97.6% (inactive)	96.9% (inactive)	91.8% (inactive)	97.6% (inactive)	87.5% (inactive)	80.1% (inactive)	97.1% (inactive)	84.9% (inactive)	88.5% (inactive)	83.7% (inactive)		
CCN(CC)CCOCC[C@H]1CC[C@H]2[C@@H]3[C@H](C)Cc4cc(OS(N)(=O)=O)ccc4[C@H]3CC[C@]12C	-58.6% (active)	-63.8% (active)	-67.5% (active)	-67.3% (active)	-80.2% (active)	-65% (active)	-96.1% (active)		-97.1% (active)	-63.8% (active)	-42.7% (active)	-94.4% (active)	-71% (active)	-88.8% (active)	-90.4% (active)	-79.7% (active)	-65% (active)	-91.1% (active)	-37% (active)	
COc1ccc(NC(=O)[C@@H]2C[C@H]2c2ccccc2)c(C(N)=O)c1	105% (inactive)	71.8% (inactive)	91% (inactive)	87.9% (inactive)	97.9% (inactive)	100% (inactive)	99.7% (inactive)	92.9% (inactive)	91.4% (inactive)	95.5% (inactive)	96.2% (inactive)	96.3% (inactive)	97.2% (inactive)	90.2% (inactive)	96.5% (inactive)	95.7% (inactive)	93.6% (inactive)	96.7% (inactive)	89.5% (inactive)	
COC(=O)C1(NC(=O)CNC(=O)OCc2ccccc2)CCCC1	114% (inactive)	98.7% (inactive)		95.8% (inactive)	114% (inactive)	117% (inactive)	99.4% (inactive)	106% (inactive)	105% (inactive)	108% (inactive)	88.4% (inactive)	96.5% (inactive)	105% (inactive)	103% (inactive)	100% (inactive)	92.3% (inactive)	97.3% (inactive)	102% (inactive)	103% (inactive)	105% (inactive)
CCOC(=O)Nc1ccc2c3c(cccc13)-c1ccccc1-2	66.1% (inactive)	15.6% (inactive)		35% (inactive)	52.3% (inactive)	27.2% (inactive)	21.9% (inactive)	59.4% (inactive)	6.41% (active)	5.04% (active)	6.18% (active)	45.1% (inactive)	34.5% (inactive)	49.8% (inactive)	33.6% (inactive)	30.5% (inactive)	30.5% (inactive)	46% (inactive)	25.2% (inactive)	57.9% (inactive)
COc1ccc(C2=NN(C(N)=S)C(c3ccc4c(c3)OCO4)C2)cc1 (stereo unspecified)	-3.99% (active)	5.68% (active)		48.7% (inactive)	21.5% (inactive)	-9.16% (active)	21.4% (inactive)	38% (inactive)	21.6% (inactive)	7.46% (active)	26.5% (inactive)	46.9% (inactive)	21.6% (inactive)	33.3% (inactive)	41.5% (inactive)	43.6% (inactive)	-18.2% (active)	75.4% (inactive)	23.2% (inactive)	48.5% (inactive)
CCOC(=O)c1cnc2c(C)cc(C)cc2c1NCCCN(C)C	35.4% (inactive)	8.6% (active)	51% (inactive)	35.7% (inactive)	35.7% (inactive)	29.9% (inactive)	28.9% (inactive)		34.2% (inactive)	13.1% (inactive)	51.1% (inactive)	42.4% (inactive)	28.3% (inactive)	22% (inactive)	46.5% (inactive)	46.7% (inactive)	23.2% (inactive)	76.2% (inactive)	28.2% (inactive)	
CN(C)CCC(=O)Nc1ccc(-n2cc(-c3cccc(NC(=S)Nc4cccc(-c5cn(-c6ccc(NC(=O)CCN(C)C)cc6)nn5)c4)c3)nn2)cc1	115% (inactive)	18.6% (inactive)		107% (inactive)	98.6% (inactive)	65.3% (inactive)	97.6% (inactive)	117% (inactive)	112% (inactive)	28.4% (inactive)	119% (inactive)	106% (inactive)	70.9% (inactive)	89% (inactive)	97.2% (inactive)	114% (inactive)	19.3% (inactive)	133% (inactive)	92.5% (inactive)	135% (inactive)
CN(C)CCCNc1nn2c(=O)c3ccccc3nc2c2ccccc12	81.4% (inactive)	41% (inactive)	66.4% (inactive)	77.1% (inactive)	61% (inactive)	47.9% (inactive)	41.2% (inactive)		89.2% (inactive)	32.6% (inactive)	51.2% (inactive)	69.7% (inactive)	57.2% (inactive)	62.1% (inactive)	52.6% (inactive)	67.3% (inactive)	33.8% (inactive)	93.2% (inactive)	55.3% (inactive)	
Nc1ncnc2c1CN(Cc1ccccc1)CC2	132% (inactive)	98.1% (inactive)		104% (inactive)	105% (inactive)	105% (inactive)	99.2% (inactive)	111% (inactive)	111% (inactive)	104% (inactive)	89% (inactive)	104% (inactive)	101% (inactive)	93.9% (inactive)	109% (inactive)	107% (inactive)	91.4% (inactive)	109% (inactive)	107% (inactive)	122% (inactive)
